Out of some 310,000 compounds screened, about 14,000 (4.5%) showed an effect of 50% or more. Effects have a minus sign here. This is one part of a sample in which strong results are shown more often than they occur.

These results are taken from paper PMC4336329 (PLoS ONE, 2015).
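Note: peak tail current of the secondary pulse compared with the same well before compound.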

In this assay the target is human ether-à-go-go-related gene (hERG) potassium channel (human, UniProt Q12809). As to the kind of experiment: primary screen, population patch clamp on CHO cells stably expressing hERG; higher = less effect of the substance.
human ether-à-go-go-related gene (hERG) potassium channel, sequence (Q12809 whole entry, looked up): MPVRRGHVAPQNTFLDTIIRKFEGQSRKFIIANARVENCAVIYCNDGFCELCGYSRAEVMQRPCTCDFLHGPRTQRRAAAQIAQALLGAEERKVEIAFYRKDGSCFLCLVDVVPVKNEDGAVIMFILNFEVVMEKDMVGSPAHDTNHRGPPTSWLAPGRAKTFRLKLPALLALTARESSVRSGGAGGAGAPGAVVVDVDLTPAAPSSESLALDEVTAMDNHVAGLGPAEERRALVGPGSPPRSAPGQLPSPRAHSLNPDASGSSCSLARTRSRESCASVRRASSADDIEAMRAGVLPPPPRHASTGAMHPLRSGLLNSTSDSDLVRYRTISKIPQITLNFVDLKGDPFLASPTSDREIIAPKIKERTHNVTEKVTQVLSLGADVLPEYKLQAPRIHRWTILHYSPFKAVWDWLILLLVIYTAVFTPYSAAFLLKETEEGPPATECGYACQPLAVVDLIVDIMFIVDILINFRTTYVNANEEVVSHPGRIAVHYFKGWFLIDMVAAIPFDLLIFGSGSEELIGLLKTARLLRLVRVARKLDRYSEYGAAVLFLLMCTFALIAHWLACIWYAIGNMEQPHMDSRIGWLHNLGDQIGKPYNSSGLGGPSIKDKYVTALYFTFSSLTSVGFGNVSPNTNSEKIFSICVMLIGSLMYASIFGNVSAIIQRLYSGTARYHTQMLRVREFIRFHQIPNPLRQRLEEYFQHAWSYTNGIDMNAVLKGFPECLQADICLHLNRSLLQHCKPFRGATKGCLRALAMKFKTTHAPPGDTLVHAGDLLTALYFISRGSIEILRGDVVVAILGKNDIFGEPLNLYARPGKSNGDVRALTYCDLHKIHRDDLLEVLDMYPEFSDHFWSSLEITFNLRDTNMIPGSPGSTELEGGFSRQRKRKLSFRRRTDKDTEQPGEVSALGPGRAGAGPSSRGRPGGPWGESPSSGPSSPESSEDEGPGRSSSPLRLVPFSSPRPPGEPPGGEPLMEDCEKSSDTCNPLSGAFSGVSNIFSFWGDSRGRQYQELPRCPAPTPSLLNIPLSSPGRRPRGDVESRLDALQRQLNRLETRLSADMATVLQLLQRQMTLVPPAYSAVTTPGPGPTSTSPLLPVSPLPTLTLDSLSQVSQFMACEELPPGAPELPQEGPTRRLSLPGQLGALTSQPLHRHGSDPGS
In the case of `C=Cc1ccc2c(c1)N(C)C(=C)S2.I`, the “hERG current change (%, negative = inhibition) at 10uM” value turned out to be 19.7%. `CC(=O)c1ccc(OCCCC(=O)N2CCN(S(=O)(=O)c3ccc(C)cc3C)CC2)cc1`: the “hERG current change (%, negative = inhibition) at 10uM” value was -40.8%.

For `CCN(CC(=O)NCc1cccs1)C(=O)c1cc(S(=O)(=O)N2CCCCC2)ccc1Cl`, the “hERG current change (%, negative = inhibition) at 10uM” value is reported as -40.2%. The figure for `Cc1cccc(C2=NOC(=O)/C2=C\c2ccccc2F)c1` is 9.48%; for `CCN(CC)c1ccc(NC(=O)CCNS(=O)(=O)c2ccc3c(c2)CCC(=O)N3)c(C)c1` it is 5.77%; for `COc1ccc(/C=N/NC(=O)c2ccc3nc[nH]c3c2)cc1OC` it is 20.7%. For `Cc1cccc(Cn2c(CN3CCN(Cc4ccccc4)CC3)nc3c2c(=O)[nH]c(=O)n3C)c1`, the “hERG current change (%, negative = inhibition) at 10uM” value is on record as -64.9%. Take `COc1ccc(C2=NN(CCC(=O)NCc3ccc4c(c3)OCO4)C(=O)CC2)cc1`: the “hERG current change (%, negative = inhibition) at 10uM” value was -18.8%. Consider `COC(=O)c1ccc(N2CCN(C)CC2)c(NC(=O)COc2cccc(C)c2)c1`, for which the “hERG current change (%, negative = inhibition) at 10uM” value was found to be -18.9%. On to `CCCOc1ccc(OCCOCCN2CCc3ccccc3C2)cc1`, for which the “hERG current change (%, negative = inhibition) at 10uM” value is -64.7%. Turning to `Cc1c(CCO)sc[n+]1CC(=O)OC12CC3CC(CC(C3)C1)C2.[Cl-]`, the “hERG current change (%, negative = inhibition) at 10uM” value stood at 19.8%. As to `CCCn1c(N)c(C(=O)COC(=O)c2c(C)noc2C)c(=O)n(C)c1=O`, the “hERG current change (%, negative = inhibition) at 10uM” value is reported as -21%.

Regarding `COc1cccc(-c2ccc(SCC(=O)NCCc3ccccc3)nn2)c1`, the “hERG current change (%, negative = inhibition) at 10uM” value was found to be -41.7%. On to `Fc1ccc(-c2nnc(Cc3ccc(Cl)cc3)o2)cc1`, for which the “hERG current change (%, negative = inhibition) at 10uM” value was found to be -16.7%. The figure for `O=C(c1cccc(Br)c1)N1CCN(c2ccccn2)CC1` is -4.19%; for `CC(=O)N1c2c(cc(Br)cc2S(=O)(=O)N2CCOCC2)CC1C` (stereo not drawn) it is -0.158%; for `Cc1cc2ncc(-c3cccc(Cl)c3)cn2n1` it is 8.42%. On to `Cc1cnc(C(=O)N2CCCC(N3CCN(c4cccc(C(F)(F)F)c4)CC3)C2)cn1` (stereo not drawn), for which the “hERG current change (%, negative = inhibition) at 10uM” value was -39.7%. Regarding `Nc1ccc(NC(=O)c2ccco2)c(Cl)c1`, the “hERG current change (%, negative = inhibition) at 10uM” value is 12.9%.

With `O=C(c1cccc(C(F)(F)F)c1)N1CCC(O)(CS(=O)(=O)Cc2ccccc2Cl)CC1`, the “hERG current change (%, negative = inhibition) at 10uM” value came out at -8.87%.

As to `CC1CCCCC1NC(=O)Cn1c(CN2CCCCC2)nc2ccccc2c1=O` (stereo not drawn), the “hERG current change (%, negative = inhibition) at 10uM” value was found to be -24.6%. In the case of `COc1ccc(-c2nn(-c3ccccc3C)cc2CNC(C)c2cn(C)nc2C)cc1F` (stereo not drawn), the “hERG current change (%, negative = inhibition) at 10uM” value came out at -1.99%.

On to `Cc1ccc(C(=O)c2cc([N+](=O)[O-])ccc2N2CC(C)OC(C)C2)cc1` (stereo not drawn), for which the “hERG current change (%, negative = inhibition) at 10uM” value turned out to be -0.127%. With `CN(C)CCCn1c2c(c(SCC(=O)Nc3nccs3)nc1=O)CCC2`, the “hERG current change (%, negative = inhibition) at 10uM” value is on record as -9.32%. The figure for `Cc1cccn2c(=O)nc(SCC(=O)NCc3ccc4c(c3)OCO4)nc12` is -27.1%; for `CCOC(=O)C1(CCc2ccccc2)CCN(Cc2ccc(OC)cc2)CC1` it is -77.5%; for `O=C(CC1SC(N2CCCCC2)=NC1=O)Nc1cccc(C(F)(F)F)c1` (stereo not drawn) it is 12.3%. On to `Cc1ccc(C(CNS(=O)(=O)c2ccccc2)N2CCN(C)CC2)cc1` (stereo not drawn), for which the “hERG current change (%, negative = inhibition) at 10uM” value was -53.6%. For `Cc1csc(NC(=O)CSc2nnc(CCNC(=O)c3cccs3)n2C)n1`, the “hERG current change (%, negative = inhibition) at 10uM” value came out at 8.1%. For the compound `COc1ccc(NC(=O)/C(=C\c2ccc(OS(=O)(=O)c3ccc(C)cc3)cc2)NC(=O)c2ccccc2)cc1`, the “hERG current change (%, negative = inhibition) at 10uM” value was 17.1%. The figure for `Cc1nc2ccccc2c(=O)n1C1CCCCCC1` is -7.64%; for `Cc1ccc(C(=O)NNC(=O)COc2ccc(Cl)cc2C)o1` it is -57.6%; for `O=C(NCC1CCN(Cc2ccc(Cl)cc2)CC1)C1CCCN(c2ncnc3c2nc2n3CCCCC2)C1` (stereo not drawn) it is -65.7%. In the case of `OCC(Br)CBr` (stereo not drawn), the “hERG current change (%, negative = inhibition) at 10uM” value is 23%. With `O=C1CCc2cc(S(=O)(=O)NCCCC(=O)N3CCN(Cc4ccc5c(c4)OCO5)CC3)ccc2N1`, the “hERG current change (%, negative = inhibition) at 10uM” value is -0.149%.

`CCCCCCc1ccc(N2C[C@H](CCCCC)[C@@H](CC(=O)NCc3ccc(OC)cc3)C2=O)cc1`: the “hERG current change (%, negative = inhibition) at 10uM” value is -16.6%. The result for `O=c1nc2ccccc2c2n1CC(CN1CCN(c3ccc(F)cc3)CC1)N2` (stereo not drawn) reads -68.6%; that for `c1ccc(-c2nc(-n3ccnc3)nc(-n3ccnc3)n2)cc1`, -69.4%.

Take `COc1cccc2c1OCC([C@@H]1C[C@H]3CN(Cc4cccc(Cl)c4)C(=O)[C@]34CCCN14)=C2`: the “hERG current change (%, negative = inhibition) at 10uM” value is -45.2%.

Consider `CCC(CC)NC(=O)CCCSc1nc2ccccc2[nH]1`, for which the “hERG current change (%, negative = inhibition) at 10uM” value came to 22.3%. The figure for `COc1ccc(-n2c(O)c(C=NCCCn3ccnc3)c(=O)[nH]c2=O)cc1` is 14.1%. Regarding `Clc1ccc(OCCN2CCOCC2)cc1`, the “hERG current change (%, negative = inhibition) at 10uM” value is 17%. For the compound `CC(C)(C)c1ccc(-c2conc2N)cc1`, the “hERG current change (%, negative = inhibition) at 10uM” value came out at 5.58%. Consider `Cc1ccccc1OCC(O)CN1CCN(CC(O)COc2ccccc2C)CC1` (stereo not drawn), for which the “hERG current change (%, negative = inhibition) at 10uM” value is -81.6%. The figure for `CC1(C(=O)N2CCC(CC3CC(c4ccc(Cl)cc4)=NO3)(C(=O)NCC3CCCCC3)CC2)CC1` (stereo not drawn) is -40.8%; for `COC(=O)C1=C(C)N(CCC2=CCCCC2)C(=O)C1` it is 1.46%. Regarding `COc1ccc(-c2c(C#Cc3ccsc3)c3cc(-c4ccc5[nH]ccc5c4)ccc3n2C)cc1`, the “hERG current change (%, negative = inhibition) at 10uM” value was 24.1%. The result for `O=C(O)c1ccccc1C(=O)NCc1cccnc1` reads -32.8%. As to `CC(=O)Nc1ccc(NC(=O)CN(C)S(=O)(=O)c2ccc3nc(C)sc3c2)cc1`, the “hERG current change (%, negative = inhibition) at 10uM” value was 25.7%. As for `CCOC(=O)c1c(CN(CC)CC)n(C)c2cc(Br)c(O)cc12.Cl`, the “hERG current change (%, negative = inhibition) at 10uM” value is given as -73.6%. Turning to `CCO[C@@H]1OC(C(=O)N2CCN(Cc3ccc4c(c3)OCO4)CC2)=C[C@H](C2CCCCC2)[C@H]1CCCO`, the “hERG current change (%, negative = inhibition) at 10uM” value was -17.8%.
